Some test systems named below: DU-145 prostate; K-562 leukemia; MALME-3M melanoma; MDA-MB-231 breast; RXF 393 renal; SF-268 CNS; SF-295 CNS; SF-539 CNS; UACC-257 melanoma; M14 melanoma; HCT-15 colon; HT29 colon; SNB-75 CNS; SNB-19 CNS; U251 CNS; PC-3 prostate; SK-MEL-5 melanoma; UACC-62 melanoma; LOX IMVI melanoma; SK-MEL-28 melanoma.
Holding throughout (experiment): NCI-60 one-dose screen, 48 h (100 = growth as untreated, 0 = no growth, -100 = all killed)
Holding throughout (details): 10 µM unless noted

Structures are written as SMILES. The panel holds about 83,000 compounds, 20% with a hit somewhere; the sample as a whole holds those more often.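 Compound tested at a single concentration for 48 hours in 96-well plates; a percent growth value below 10 was scored as active.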 A number with no mark means an inactive call. Calls of active or inactive are those of the source.

As for `CCC(C)(C)C(=O)O[C@H]1C[C@@H](C)C=C2C=C[C@H](C)[C@H](CC[C@@H]3CC(SCCN)CC(=O)O3)[C@H]21` (stereo not given in full), the growth in the test with DU-145 prostate was 98.7%; in the test on K-562 leukemia, 51.2%; in the test with MALME-3M melanoma it was 86.2%; in the test with MDA-MB-231 breast it was 88.7%; with RXF 393 renal it was 86.8%; in the test with SF-268 CNS it was 96.3%. Also, the growth in the test with SF-295 CNS is 106%; in the test with SF-539 CNS, 76.2%; in the test on UACC-257 melanoma it was 78%; in the test on M14 melanoma, 60.1%; in the test with HCT-15 colon it was 100%; in the test with HT29 colon it was 75%. The growth with SNB-75 CNS is 95.5%; in the test with SNB-19 CNS it was 93%; with U251 CNS it was 87.5%; with PC-3 prostate, 44.3%; with SK-MEL-5 melanoma, 89.4%; in the test on UACC-62 melanoma, 84.3%. Also, the growth in the test on LOX IMVI melanoma is 75.8%; with SK-MEL-28 melanoma, 102%.
Consider `CC(C)Cn1cnc2c(=O)[nH]c(N)nc21`, for which the growth is 109% in the test on DU-145 prostate; 99.9% with K-562 leukemia; 98.3% in the test on MALME-3M melanoma; 114% in the test on MDA-MB-231 breast; 94.4% in the test with RXF 393 renal; 106% in the test on SF-268 CNS. Further, the growth is 99.2% with SF-295 CNS; 104% in the test on SF-539 CNS; 84.1% in the test on UACC-257 melanoma; 105% in the test with M14 melanoma; 106% in the test with HCT-15 colon; 79.2% in the test on HT29 colon. Besides, the growth in the test with SNB-75 CNS is 84.4%; in the test with SNB-19 CNS, 100%; in the test on U251 CNS, 94.8%; in the test with PC-3 prostate, 92.8%; with SK-MEL-5 melanoma, 98.9%; in the test on UACC-62 melanoma, 103%. Further, the results for the growth in the test with LOX IMVI melanoma and in the test with SK-MEL-28 melanoma were 97.8% and 115%, respectively.
For the compound `COC(=O)/C=C1/SC(=Nc2cccc(OC)c2)N(CCc2c[nH]c3ccc(O)cc23)C1=O`, the growth in the test on DU-145 prostate was 33.1%; with K-562 leukemia it was 34.1%; with MALME-3M melanoma, 79.5%; with MDA-MB-231 breast, 66.6%; in the test with RXF 393 renal it was 52.6%; in the test with SF-268 CNS, 67%. The growth in the test on SF-295 CNS is 81.4%; with SF-539 CNS it was 72.4%; in the test on UACC-257 melanoma it was 57.7%; with M14 melanoma it was 51.3%; with HCT-15 colon, 26.4%; in the test on HT29 colon, 92%. The growth was 71% in the test with SNB-75 CNS; 54.3% in the test with SNB-19 CNS; 45.4% with U251 CNS; 46% with PC-3 prostate; 63.6% in the test on SK-MEL-5 melanoma; 53.4% in the test on UACC-62 melanoma. Besides, the growth was 23.5% in the test on LOX IMVI melanoma and 70.9% in the test on SK-MEL-28 melanoma.
For the compound `Fc1ccc(CNc2c3ccccc3nc3ccccc23)c(F)c1`, the growth with DU-145 prostate is 50.9%; in the test on K-562 leukemia it was 22.5%; with MALME-3M melanoma it was 69.5%; with MDA-MB-231 breast it was 44.4%; with RXF 393 renal, 34.5%; with SF-268 CNS it was 68.6%. Besides, the growth in the test with SF-295 CNS was 40.4%; in the test on SF-539 CNS, 32.4%; in the test with UACC-257 melanoma, 68.9%; in the test on M14 melanoma, 55.3%; with HCT-15 colon it was 28.7%; in the test with HT29 colon it was 21.8%. In addition, the growth is 81.1% with SNB-75 CNS; 41.5% with SNB-19 CNS; 44.1% with U251 CNS; 68.9% in the test with PC-3 prostate; 69.4% with SK-MEL-5 melanoma; 59.1% in the test on UACC-62 melanoma. Also, the growth with LOX IMVI melanoma is 21.5%; with SK-MEL-28 melanoma, 90.4%.
With `COc1cc2cc(NCc3cccc(Cl)c3)nc(C)c2cc1OC`, the growth in the test on DU-145 prostate is 62.8%; in the test with K-562 leukemia it was 8.28% (active); with MALME-3M melanoma, 80.6%; in the test with MDA-MB-231 breast it was 41.6%; in the test with RXF 393 renal it was 40.3%; with SF-268 CNS it was 41.3%. In addition, the growth in the test on SF-295 CNS was 26.1%; in the test on SF-539 CNS, 5.02% (active); in the test on UACC-257 melanoma, 69.8%; in the test with M14 melanoma, 29.4%; in the test with HCT-15 colon, 48.2%; in the test with HT29 colon, 3.17% (active). The growth was 65.9% with SNB-75 CNS; 48.8% in the test with SNB-19 CNS; 31.1% in the test on U251 CNS; 50.1% with PC-3 prostate; 43.4% in the test on SK-MEL-5 melanoma; 14.4% in the test with UACC-62 melanoma. The values for the growth with LOX IMVI melanoma and with SK-MEL-28 melanoma were 0.852% (active) and 33.3%, respectively.
Take `Oc1c(I)cc(I)cc1CNCCN(Cc1ccccn1)Cc1ccccn1`: the growth in the test with DU-145 prostate was -74.1% (active); with K-562 leukemia, 0.636% (active); with MALME-3M melanoma, -62.1% (active); in the test with MDA-MB-231 breast, -36.1% (active); with RXF 393 renal, -85.5% (active); with SF-268 CNS, 1.18% (active). In addition, the growth was -84.6% (active) in the test with SF-295 CNS; -56.6% (active) in the test with SF-539 CNS; -58.7% (active) in the test with UACC-257 melanoma; -32.5% (active) in the test with M14 melanoma; -30.4% (active) in the test on HCT-15 colon; -37% (active) in the test with HT29 colon. The growth is -57.2% (active) with SNB-75 CNS; 16.7% in the test with SNB-19 CNS; -29.1% (active) in the test with U251 CNS; -41% (active) with PC-3 prostate; -97% (active) with SK-MEL-5 melanoma; -14.3% (active) in the test with UACC-62 melanoma. Besides, the values for the growth in the test with LOX IMVI melanoma and in the test with SK-MEL-28 melanoma were -64.2% (active) and -14% (active), respectively.
For `CCOC(=O)c1c(C(=O)c2cn(C)c3ccc(Br)cc23)c(-c2cn(C)c3ccc(Br)cc23)n(NC(=O)OC(C)(C)C)c1C`, the growth in the test on DU-145 prostate was 97.9% [100 µM]; with K-562 leukemia, 89.1% [100 µM]; in the test with MALME-3M melanoma, 32.8% [100 µM]; in the test with MDA-MB-231 breast it was 51.2% [100 µM]; in the test on RXF 393 renal, 24.2% [100 µM]; in the test on SF-268 CNS, 82.4% [100 µM]. Also, the growth in the test with SF-295 CNS is 33% [100 µM]; in the test on SF-539 CNS, 48.3% [100 µM]; in the test with UACC-257 melanoma it was 94.8% [100 µM]; in the test on M14 melanoma, 82.7% [100 µM]; in the test with HCT-15 colon it was 89% [100 µM]; in the test on HT29 colon, 90.5% [100 µM]. Further, the growth with SNB-75 CNS was -27.3% [100 µM] (active); in the test with SNB-19 CNS it was 50.8% [100 µM]; in the test with U251 CNS it was 60.7% [100 µM]; in the test with PC-3 prostate it was 61.8% [100 µM]; in the test on SK-MEL-5 melanoma it was 90.6% [100 µM]; in the test on UACC-62 melanoma, 65.7% [100 µM]. Moreover, the growth with LOX IMVI melanoma was 78% [100 µM]; in the test on SK-MEL-28 melanoma, 107% [100 µM].

The record behind these values is PubChem BioAssay (NCI).
